According to PubChem BioAssay (NCATS):
Inconclusive results are not listed. Where a call stands in place of a potency, no number is given. A number with no mark means an inactive call. The source made the active and inactive calls. Calls follow the shape of the dose curve; as a rule, active = well fitted cell-killing curve with a large enough effect; inconclusive = small, poorly fitted or top-dose-only effect, or effect the other way; inactive = no such curve, though single readings can be large or run the other way.

Tests used:
[1] = Viability qHTS for spleen associated tyrosine kinase inhibitor (SYKi) naive MV4-11 cells (AID 1963823); also: nearly all actives have a fitted effect of over 40% in size
In short: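 Viability of MV4-11 AML cells lacking prior SYK inhibitor exposure is scored by CellTiter-Glo luminescence following 72 hr compound incubation at 37 C, 5% CO2, seeded at 500 cells per well.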

[2] = Viability qHTS for spleen associated tyrosine kinase inhibitor (SYKi) drug resistant MV4-11 cells (AID 1963824); also: nearly all actives have a fitted effect of over 35% in size
In short: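 SYK-inhibitor-resistant MV4-11 AML cells were seeded at 500 per well onto compound and cultured 72 hours (37 °C, 5% CO2). CellTiter-Glo was then added, and after 10 min at room temperature, luminescence gave viability.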
Potency is read from the fitted curve at half-maximal effect.

Row | SMILES | Potency [1] | Potency [2] | viability (% of control) [1] | viability, % of control [2]
1 | Cn1ccnc1CCOC(c1cc2nccc(C(=O)O)c2[nH]1)c1ccccc1Cl (configuration not stated) | inactive | inactive | – | –
2 | O=C(O)CC1(O)C(=O)Nc2ccccc21 (configuration not stated) | 9430 nM (active) | inactive | – | –
3 | C/C=C/C1OC2=C(C(=O)OC2(C)O)C(O)C1O (configuration not stated) | inactive | inactive | – | –
4 | CN[C@H]1CN(c2ccc3c(=O)c(C(=O)O)cn(-c4nccs4)c3n2)C[C@@H]1OC | 605 nM (active) | 428 nM (active) | – | –
5 | CC(CCC1(O)OC2CC3C4CCC5CC(O[C@@H]6O[C@H](CO)[C@@H](O)[C@H](O)[C@H]6O[C@@H]6O[C@@H](C)[C@H](O)[C@@H](O)[C@H]6O)C(O)CC5(C)C4CCC3(C)C2C1C)CO[C@@H]1O[C@H](CO)[C@@H](O)[C@H](O)[C@H]1O (some centres not stated) | – | – | 87.7% [at 9.25 µM] | 109% [at 9.25 µM]
6 | COc1cc(C(C)=O)ccc1O[C@@H]1O[C@H](CO[C@@H]2O[C@@H](C)[C@H](O)[C@@H](O)[C@H]2O)[C@@H](O)[C@H](O)[C@H]1O | inactive | inactive | – | –
7 | O=C(OC[C@H]1O[C@H](O[C@H]2CO[C@H](CO)[C@@H](O)[C@@H]2O)[C@H](O)[C@@H](O)[C@H]1O)c1ccccc1 | inactive | inactive | – | –
8 | c1ccc(Cc2ncc3c(n2)CCNCC3)cc1 | inactive | inactive | – | –
9 | OC[C@H]1O[C@@H](OC/C=C/c2ccc(O)cc2)[C@H](O)[C@@H](O)[C@@H]1O | inactive | inactive | – | –
10 | CC(=O)OC1C(O)C(C)(O)C(/C=C/C(=O)O)C2(C)CCCC(C)(C)C12 (configuration not stated) | inactive | inactive | – | –
11 | COC(=O)C1=C[C@@H](O)[C@@H](O)[C@H](O[C@@H]2O[C@H](COC(=O)/C=C/c3ccccc3)[C@@H](O)[C@H](O)[C@H]2O)C1 | inactive | inactive | – | –
12 | CCn1c(=O)c(-c2ccc(-c3cncc(C)n3)cc2Cl)cc2cnc(NCCC3CCN(C)CC3)nc21 | 1180 nM (active) | 2090 nM (active) | – | –
13 | CNc1cc2c(Nc3cccc(Br)c3)ncnc2cn1 | 18400 nM (active) | 23100 nM (active) | – | –
14 | COc1cc([C@@H]2Oc3c(OC)cc(CCCO)cc3[C@@H]2CO[C@@H]2O[C@H](CO)[C@@H](O)[C@H](O)[C@H]2O)ccc1O | inactive | inactive | – | –
15 | C=C1C(=O)OC2C(OC(=O)C=C(C)C)C(C)=C3C(=O)C=C(C)C3C(O)C12 (configuration not stated) | 2020 nM (active) | 1610 nM (active) | – | –
16 | C[C@]1(CO)CCC[C@]2(C)C3=C(CCC12)COC3 (some centres not stated) | inactive | inactive | – | –
17 | CCC[C@@H]1C[C@@H](C(=O)N[C@H](C(C)Cl)[C@H]2O[C@H](SC)[C@H](O)[C@@H](O)[C@H]2O)N(C)C1 (some centres not stated) | inactive | inactive | – | –
18 | C=CC1C(O[C@@H]2O[C@H](CO)[C@@H](O)[C@H](O)[C@H]2O)OC=C(C(=O)OC)C1CC(=O)O (some centres not stated) | inactive | inactive | – | –
19 | CCOC(=O)CCNc1cc(N2CCc3ccccc3CC2)nc(-c2cccnc2)n1 | inactive | 14600 nM (active) | – | –
20 | COC1(c2sc3c(N4CCOCC4)nc(-c4cnc(N)nc4)nc3c2C)COC1 | 231 nM (active) | 411 nM (active) | – | –
21 | C=C1C2(C)CC3C4(C)C=CC(=O)OC(C)(C)C4CCC3(C)C1(C(=O)OC)C(=O)C(C)(O)C2=O (configuration not stated) | inactive | 224 nM (active) | – | –
